Only some compounds are listed: those with a hit (about 18% of all), similar ones and a draw of the others.
DT40 TDP1 CPT – growth inhibition of DT40 Tdp1-/-;hTDP1 cells with camptothecin (screen for TDP1 inhibitors); chicken DT40 Tdp1-/-;hTDP1 cells + 20 nM CPT, ATP luminescence, 48 h; Potency, µM (highest dose often 46.2 µM), for inactives: at the top dose activity change, negative = growth inhibition, most hits filed as inhibitors; actives 12% (n = 420,000); AID 686979; also: potency is read from the fitted curve at half-maximal effect; nearly all actives have a fitted effect of over 55% in size
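Chicken DT40 Tdp1-/- cells stably complemented with human TDP1 were seeded at 400 cells/well in medium containing 20 nM camptothecin, exposed to pin-transferred compounds, and grown at 37 °C for at least 48 hr. Viability was read as ATP luminescence.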
DT40 TDP1 no CPT – qHTS for Inhibitors of human tyrosyl-DNA phosphodiesterase 1 (TDP1): qHTS in cells in absence of CPT; actives 15% (n = 420,000); DT40 Tdp1-/- hTDP1 cells, no CPT, ATP luminescence, 48 h; Potency, µM (doses to about 46.2 µM), for inactives: at the top dose activity change, negative = growth inhibition, most hits filed as inhibitors; also: potency is read from the fitted curve at half-maximal effect; nearly all actives have a fitted effect of over 55% in size
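Camptothecin absent (DMSO only). Human TDP1-complemented DT40 knockout cells, 400 cells/well, 37 °C for minimum 48 hr; ATP measured via CellTiter-Glo, 30 min dark incubation, luminescence.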
RORg inh – blocks mouse ROR gamma transcriptional activity | P51450 | Drosophila S2 Gal4-RORgamma UAS-luciferase reporter, 20 h | Potency, µM (doses to about 53.6 µM), for inactives: at the highest dose activity change, negative = inhibition, most hits filed as inhibitors | actives 5.4% (n = 310,000) | AID 2551; also: potency is read from the fitted curve at half-maximal effect; nearly all actives have a fitted effect of over 60% in size
Target sequence (P51450 whole entry, looked up, the tested form may be a part): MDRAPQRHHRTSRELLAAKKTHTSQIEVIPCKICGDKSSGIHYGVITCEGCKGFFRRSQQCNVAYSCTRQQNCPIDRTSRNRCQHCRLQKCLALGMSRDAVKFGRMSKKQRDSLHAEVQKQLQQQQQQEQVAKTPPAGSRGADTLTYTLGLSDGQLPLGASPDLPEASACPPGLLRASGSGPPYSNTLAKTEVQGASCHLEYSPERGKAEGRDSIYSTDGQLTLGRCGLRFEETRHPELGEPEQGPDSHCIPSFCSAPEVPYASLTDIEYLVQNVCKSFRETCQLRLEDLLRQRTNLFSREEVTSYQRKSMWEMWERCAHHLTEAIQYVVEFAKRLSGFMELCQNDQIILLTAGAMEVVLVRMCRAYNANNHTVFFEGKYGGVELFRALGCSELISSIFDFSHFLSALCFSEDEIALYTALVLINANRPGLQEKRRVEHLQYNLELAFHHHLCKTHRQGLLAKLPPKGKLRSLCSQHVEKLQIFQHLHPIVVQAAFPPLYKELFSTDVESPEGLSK
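Drosophila S2 cells stably expressing Gal4-DBD/mouse RORγ fusion under metallothionein promoter plus UAS-luciferase; compound 1 h, then 700 uM CuSO4 induction for 20 h at ambient temperature; inhibition read as reduced luminescence.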
IL-1B inflam inh – blocks inflammasome-driven IL-1 beta release | THP-1 LPS/ATP IL-1B secretion, AlphaLISA, 16 h; stronger effect = lower value | activity change, % at 57.5 µM | actives 4.7% (n = 360,000); in the data active = activity change below about -50%; inconclusive = mostly about -30% to -49%
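Secreted IL-1B measured by AlphaLISA bead assay after 16 h compound exposure of THP-1 cells; compounds (final up to 57.5 uM) added 1 h before LPS (250 ng/mL) and ATP (1.25 mM) stimulation; lower signal means less secretion.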
LDHA inh – blocks human lactate dehydrogenase A; purified LDHA, NADH/diaphorase-resazurin fluorescence; stronger effect = lower value; activity change, % (values are at about 110 or 230 µM); actives 0.15% (n = 480,000); AID 1347041; in the data active = activity change below about -30%; inconclusive = mostly about -25% to -30%;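 also: plate controls were DMSO wells for no effect and wells without enzyme for full effect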
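LDH5 2 nM; NADH 0.06 mM, pyruvate 0.2 mM; 200 mM Tris pH 7.4, EDTA, Tween-20; 5 min RT. Detection: diaphorase 0.133 mg/mL + resazurin 37 µM, fluorescence ex540/em590 at 0 and 20 min; normalized to enzyme-free and DMSO wells.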
VP16 counter – inhibits Gal4-VP16 luciferase reporter, ROR gamma counter-screen | Drosophila S2 Gal4-VP16 UAS-luciferase, luminescence, 20 h | Potency, µM (titrated, usually from 53.6 µM), for the others: top-dose activity, negative = inhibition, hits mostly inhibitors | actives 3.5% (n = 310,000) | AID 2546;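 also: Gal4-VP16 expression switched on by copper sulfate through the metallothionein promoter; potency is read from the fitted curve at half-maximal effect; nearly all actives have a fitted effect of over 50% in size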
* marks the source's active call; other numbers are inactive results; ? = inconclusive; / = no result given; ! = not active in a repeat; [ ] = dose if it differs, or a comment. Unless noted, calls follow the shape of the dose curve; as a rule, active = well fitted curve in the direction sought with a large enough effect; inconclusive = small, poorly fitted or top-dose-only effect, or another doubt; inactive = no such curve, though single readings can be large; an effect the other way counts as inactive or inconclusive. Unless noted, % is scaled to controls: 0 for no effect and ±100 for the full control effect.

SMILES | DT40 TDP1 CPT | DT40 TDP1 no CPT | RORg inh | IL-1B inflam inh | LDHA inh | VP16 counter
COc1ccc2[nH]c(C)c(CCNC(=S)Nc3cccc(C)c3C)c2c1 | ? | 21µM* | 7.1µM* | 8 | -2 | ?
CCC1Oc2ccc(C)cc2N(CC(=O)N2CCN(c3ccccc3OC)CC2)C1=O (stereo unspecified) | ? | 16µM* | / | / | -1 | /
CCC1=NN(C(=O)Cc2ccc([N+](=O)[O-])cc2)C(O)(c2ccncc2)C1 (stereo unspecified) | 9% | -2% | 18µM* | -14 | -6 | 3%
CC(=O)NC(c1ccc(N(C)C)cc1)c1cc(Cl)c2cccnc2c1O (stereo unspecified) | 4.6µM* | 6.5µM* | / | 61 | 12 | /
Cc1ccc(NS(=O)(=O)c2cc(C(=O)Nc3cccc([N+](=O)[O-])c3)ccc2C)cc1 | ? | ? | ? | -80* | -8 | ?
Cc1ccn2c(NC3CCCCC3)c(-c3cccc(SC4CCCCC4)c3)nc2c1 | 16µM* | 8.2µM* | / | -75*! | -4 | /
CN(C)c1ccc(/C=C/c2c(Br)cnc3ccccc23)cc1 | ? | ? | / | / | 2 | /
COc1cccc(C(=O)C(C#N)C(=O)Nc2ccccc2)c1 (stereo unspecified) | / | / | / | / | 6 | /
COc1ccc(CN(C)C(=O)C(Cc2ccccc2)NC(=O)c2ccccc2)c(OC)c1 (stereo unspecified) | ? | 21µM* | / | -24 | -2 | /
COC(=O)[C@@H](CC(C)C)N(Cc1ccccc1)S(=O)(=O)N(Cc1ccccc1)[C@@H](CC(C)C)C(=O)OC | 21µM* | 11µM*! | / | 14 | -2 | /
CC(=O)OC1C(OC(C)=O)C2C(C)CC3OC(=O)C(C)C3CC2(C)C1OC(C)=O (stereo unspecified) | 2% | -19% | / | 12 | 0 | /
COC(=O)c1c(C)[nH]c(C(=O)C(C)OC(=O)c2ccccc2F)c1C (stereo unspecified) | / | / | / | / | 1 | /
CCOC(=O)N1CCN(Cc2nc3cc(NC(=O)c4ccccc4Cl)ccc3n2C(C)C)CC1 | 1.5µM* | 1.5µM* | / | / | -5 | /
O=c1cc(-c2cccc(Br)c2)oc2ccc(Cl)cc12 | / | / | / | / | 4 | /
CCn1c(SCC(=O)NC2CCCc3ccccc32)nnc1C1CC1 (stereo unspecified) | / | / | / | / | -4 | /
O=C(Nc1ccc(Cl)cc1)OCCn1nnnc1C(c1ccccc1Cl)N1CCOCC1 (stereo unspecified) | 26µM* | 18µM* | 45% | -29 | 4 | -1%
CCOc1ccc(NC(=O)Nc2cc(C)c3nc(NC(C)=O)sc3c2)cc1 | / | / | / | / | -7 | /
NC(=O)C(Sc1ccc2c(c1)OCCCO2)c1ccccc1 (stereo unspecified) | / | / | / | / | 1 | /
CNc1ccc(OC(F)(F)F)cc1 | / | / | / | / | 15 | /
CCCCOc1ccc(/C=C/C(=O)Nc2ccc([N+](=O)[O-])cc2C)cc1 | ? | ? | 32% | 6 | 1 | -9%
O=C(NCc1ccccc1)c1ccc(NC(=O)C2CCCCC2)cc1 | -19% | -27% | / | 65 | -4 | /
O=C(CSc1nc2ccccc2s1)Nn1cnnc1 | 18µM* | 7% | 7% | 22 | -4 | -13%
COc1ccc(C)cc1NC(=O)Nc1cccc(-c2noc(C)n2)c1 | ? | ? | / | / | -1 | /
O=C(c1ccc(Br)s1)N1CCN(c2ccccn2)CC1 | -25% | -11% | -1% | -17 | -2 | 5%
O=C(NCc1ccc(Cl)cc1)c1ccc(CSc2nc3ccncc3[nH]2)cc1 | ? | ? | 15% | -74* | -5 | -16%
SMILES | DT40 TDP1 CPT | DT40 TDP1 no CPT | RORg inh | IL-1B inflam inh | LDHA inh | VP16 counter
CCOC(=O)c1ccc(NCc2nc3ccccc3[nH]2)cc1 | 16µM* | 16µM* | ? | 13 | 0 | ?
Nc1nccnc1C(=O)NCCC(c1ccccc1)c1ccccc1 | / | / | / | / | 7 | /
Cc1ccccc1C(=O)Nc1nnc(-c2ccc(F)cc2)o1 | 6.5µM* | 5.8µM* | 1.3µM* | 69 | 1 | 0.45µM*
O=C(N/N=C/c1cc(O)ccc1[N+](=O)[O-])c1ccc2c(c1)OCCO2 | ? | ? | 10µM* | 41 | 1 | 8.9µM*
COc1ccc(CNc2nc3c(c(=O)n(Cc4ccc(Cl)cc4)c(=O)n3C)n2C)cc1 | 18µM* | 23µM* | ? | ? | -4 | -19%
O=C(c1cc(Sc2cccc(Cl)c2)nc2ccccc12)N1CCN(c2ccccn2)CC1 | 15µM* | ? | 16% | -13 | -9 | ?
Cc1cccc(N2CCN(C(=O)CCNS(=O)(=O)c3ccc4c(c3)oc(=O)n4C)CC2C)c1 (stereo unspecified) | ? | ? | 21% | 7 | -1 | 4%
CC1=C(/C=C/C(C)=C/C=C/C(C)=C/C(=O)Oc2c(C)c(C)c3c(c2C)CC[C@@](C)(CCC[C@H](C)CCC[C@H](C)CCCC(C)C)O3)C(C)(C)CCC1 | -3% | -22% | 2% | / | / | 5%
C=CCOc1ccc(NC(=O)C(=O)c2c(C)[nH]c3ccccc23)cc1 | / | / | / | / | -16 | /
COc1ccc(-n2c(=O)c(C#N)cc3c(=O)n4cccc(C)c4nc32)cc1 | / | / | / | / | 9 | /
CC[C@]12c3[nH]c4cc(-c5ccco5)ccc4c3CCN1C(=O)[C@@H](CC(=O)NC(C)(C)C)C[C@@H]2C(=O)N1CCN(C(=O)c2ccco2)CC1 | 23µM* | 15µM* | / | 1 | 1 | /
C/C=C/c1ccc2c(c1)O[C@@H](CN(C)C(=O)c1ccc(F)cc1)[C@@H](C)CN([C@H](C)CO)S2(=O)=O | ? | ? | / | -3 | 1 | /
Cc1ccc(S(=O)(=O)N2C[C@]3(O)C[C@@H]4C(=O)N(c5ccccc5)C(=O)[C@@H]4C[C@]3(OC(=O)NC3CCCC3)C2)cc1 | ? | 21µM* | / | -1 | 2 | /
CC(C)N=C1NN=C(c2cccs2)CS1 | 14% | -21% | 13µM* | 27 | -10 | -22%
O=C(c1c[nH]c2ccccc12)C(Cl)c1ccccc1 (stereo unspecified) | 23µM* | 21µM* | -22% | -73* | -1 | 2%
Cc1cc(C)n(-c2ccc(C(=O)OCC(=O)Nc3ccc(S(=O)(=O)N4CCCCC4)cc3)cc2)n1 | 23µM* | ? | 17% | -12 | -5 | -11%
Cc1cc(C)nc(N/N=C/C(Cl)=C/c2ccccc2)n1 | ? | -23% | -6% | -51* | -1 | ?
C=CCn1c(-c2cccc(S(=O)(=O)N(CC)CC)c2)n[nH]c1=S | -20% | -27% | ? | 17 | -5 | 2%
CCOc1ccc(NC(=O)c2cnn3c2NC(c2cccc(OC)c2)=CC3c2ccccc2)cc1 (stereo unspecified) | 21µM* | 21µM* | / | / | 0 | /
CCCCn1c(=O)[nH]c(=O)c2c1nc(COC(=O)C1CC1)n2CC | / | / | / | / | -4 | /
O=C(CN1CCN(C(=O)c2ccc(I)cc2)CC1)N1CCCCC1 | / | / | / | / | 2 | /

Screens: PubChem, National Center for Advancing Translational Sciences (NCATS)
